OTUD3 inh: inhibitors of human OTUD3 deubiquitinase. OTU domain-containing protein 3 (Homo sapiens), Q5T2D3. purified OTUD3, Ub-rhodamine fluorescence, 2 h. inhibition, % at 25 µM. hit rate 0.7% among 47,000
Target sequence (Q5T2D3 whole entry, looked up, the tested form may be a part): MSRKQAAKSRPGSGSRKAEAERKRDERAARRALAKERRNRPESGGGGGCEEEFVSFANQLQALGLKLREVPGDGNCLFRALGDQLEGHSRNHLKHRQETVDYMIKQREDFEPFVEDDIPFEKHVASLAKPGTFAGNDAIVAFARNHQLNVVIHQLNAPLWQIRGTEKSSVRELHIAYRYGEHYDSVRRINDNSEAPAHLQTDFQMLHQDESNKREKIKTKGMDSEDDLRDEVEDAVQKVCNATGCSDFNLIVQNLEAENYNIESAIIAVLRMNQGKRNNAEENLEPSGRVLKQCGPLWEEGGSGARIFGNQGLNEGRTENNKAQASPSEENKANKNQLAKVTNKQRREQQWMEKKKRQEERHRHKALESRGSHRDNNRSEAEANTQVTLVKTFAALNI
USP30 inh: inhibitors of human USP30 deubiquitinase; Ubiquitin carboxyl-terminal hydrolase 30 (Homo sapiens), Q70CQ3; hit rate 5.3% among 47,000; AID 1645860, 2021; purified USP30, Ub-rhodamine cleavage fluorescence; inhibition, % at 25 µM
USP17 block: inhibitors of human USP17 deubiquitinase; Ubiquitin carboxyl-terminal hydrolase 17-like protein 5 (Homo sapiens), A8MUK1; purified USP17, Ub-rhodamine cleavage fluorescence, 3 h; inhibition, % at 50 µM; hit rate 6.5% among 47,000; AID 1645855, 2021
USP28 inh: inhibitors of human USP28 deubiquitinase; Ubiquitin carboxyl-terminal hydrolase 28 (Homo sapiens), Q96RU2; purified USP28, Ub-rhodamine cleavage fluorescence, 30 min; inhibition, % at 25 µM; hit rate 3% among 47,000
* marks the source's active call; other numbers are inactive results; · = no result given. A selection: hits, their analogues and other compounds. The true share with any hit is near 11%. Cut-off read from the data, not from the text of the source: active = inhibition above about 30%; inactive = the rest.

SMILES | OTUD3 inh | USP30 inh | USP17 block | USP28 inh
O=C(Nc1ccc2c(c1)OCCO2)c1ccc(N2CCCC2=O)cc1 | 14.6 | 67.3* | 35.1* | 44.8*
O=C(Nc1ccc(NC(=O)C(c2ccccc2)c2ccccc2)cc1)c1cccs1 | -2.4 | -9.1 | -4.0 | -8.6
Cc1ccc(N2CC[C@@H]3[C@@H]2CCN3C(=O)N(C)C)nn1 | 10.1 | -11.6 | 0.2 | -0.3
COc1ccc(S(=O)(=O)CS(=O)(=O)C(F)(F)F)cc1 | 7.6 | 3.0 | 0.0 | 6.6
CC1(C(=O)NCc2ccc(F)cc2)Cn2nc(-c3ccco3)cc2C(=O)N1c1ccc2c(c1)OCCO2 (centres undefined) | -0.5 | 5.0 | 37.2* | 35.3*
COc1ccccc1/C=C(\C(=O)N1CCN(Cc2ccccc2)CC1)c1ccccc1 | 20.2 | 39.9* | 17.0 | 19.4
Cc1ccccc1N1C(=O)/C(=C\c2cccn2C)c2ccccc2C1=O | -5.3 | -66.3 | 61.4* | 3.6
CCn1cnc2c1c(=O)n(CC(=O)NCc1ccccc1Cl)c(=O)n2Cc1ccccc1 | 28.5 | 18.8 | 55.3* | 8.0
CC(C)CCn1c(=O)c2ccccc2n2c(CCC(=O)NCc3ccccc3Cl)nnc12 | -0.4 | -11.8 | -0.6 | -4.7
CCc1ccc(CNC(=O)c2cc(=O)nc3sc(N4CCCCC4)nn23)cc1 | 16.3 | 27.1 | 10.6 | 24.0
CC(C)C(=O)Nc1nc2ccc(CCC(=O)NCc3ccc4c(c3)OCO4)cc2s1 | 18.4 | 38.2* | 23.5 | 23.3
COc1ccc(-c2nc(Cn3cnc4ccccc4c3=O)no2)cc1 | -3.9 | -141.3 | -20.6 | 15.6
CO[C@@H]1C[C@@H](O)/C=C/C=C/C=C\[C@H](C)[C@@H]([C@@H](C)[C@@H](O)C[C@@H](C)O)OC(=O)/C=C/C=C\C=C/C(C)=C[C@@H](C)[C@@H](O)/C=C\C=C\c2coc(n2)[C@@H]1C | -19.0 | -114.7 | -13.8 | -15.0
Cc1ccc(-c2cc3c(=O)n(Cc4noc(CN5CCC(C)CC5)n4)ccn3n2)cc1 | -9.0 | 37.9* | 3.2 | 12.1
Cc1nc(-c2ccccc2)sc1C(=O)NCc1ccc2c(c1)OCO2 | 0.3 | 21.0 | -0.3 | 5.6
Cn1cc2c(n1)c(=O)n(Cc1ccc(F)cc1)c(=O)n2CC(=O)Nc1ccccc1F | -8.2 | 5.4 | 42.4* | -20.0
CCOc1cc2[nH]c(=O)n(Cc3cccnc3)c(=O)c2cc1OCC | 11.3 | 32.9* | 16.5 | 7.2
Nc1ccccc1-c1nnc(SCC(=O)c2ccccc2)o1 | 14.9 | 32.7* | 16.1 | 15.0
Cc1ccccc1Cn1c(=O)n(CCCC(=O)N2CCc3ccccc3C2)c(=O)c2ccccc21 | 22.2 | 47.4* | 11.0 | 24.1
CCN(CC)S(=O)(=O)c1ccc(O)c(NC(=O)COc2ccccc2F)c1 | -7.4 | 29.9 | 33.4* | -17.1
Cc1nc(-c2noc3ccc(C(=O)N4CCCN(C)CC4)cc23)cs1 | 0.0 | -7.4 | -22.5 | -7.5
CC1CCN(S(=O)(=O)c2cn(CC(=O)N3CCCc4ccccc43)cn2)CC1 | -7.3 | -33.4 | -18.1 | -10.8
CC(C)(C)c1ccc(C(=O)Nc2ccc(Oc3cccnc3)nc2)cc1 | 7.8 | 13.4 | 0.0 | 52.5*
CCC(C)NC(=O)c1cc2c(=O)n3cccc(C)c3nc2n1Cc1ccccc1 (centres undefined) | 1.2 | 0.1 | 12.5 | -14.9
CCn1cc(CN2CCc3nc4cc(-c5ccoc5C)[nH]n4c(=O)c3C2)cn1 | -35.6 | -153.1 | -70.2 | -50.2
SMILES | OTUD3 inh | USP30 inh | USP17 block | USP28 inh
Cc1ccc(-c2nnc(NC(=O)c3ccco3)o2)cc1C | 1.0 | 14.6 | -6.2 | 48.5*
CCOc1ccc(NC(=O)CSc2nc3sc4c(c3c(=O)n2-c2ccc(Cl)cc2)CCN(C)C4)cc1 | 0.1 | -56.9 | -0.1 | -9.9
COc1cc(-c2noc(-c3ccccc3C)n2)ccc1OCC(=O)NC(C)C | 16.8 | 33.0* | 20.7 | 8.8
CC1CCN(C(=O)Nc2ccccc2)Cc2nc3ccccc3n21 (centres undefined) | 11.2 | 12.0 | 6.3 | -0.5
FC(F)(F)c1cc(-c2ccccc2)n2nnnc2n1 | 8.1 | 21.3 | 16.8 | 2.3
CN1CC(=O)N(C2CCNC2)Cc2c(NCc3ccc(Cl)cc3)ncnc21 (centres undefined) | 0.2 | 9.0 | -24.5 | 31.5*
O=c1cc(-c2ccc(O)c(O)c2)oc2cc(O)cc(O)c12 | 101.0* | 100.7* | 99.5* | 98.8*
COc1ccc(-c2nc(CNC(=O)Cc3ccc(Cl)cc3)cs2)cc1 | 10.3 | 8.0 | 35.5* | 19.0
Cc1ccc(NC(=O)CSc2nnc(-c3cnccn3)n2Cc2ccco2)cc1 | -0.5 | · | 53.4* | ·
CC(=O)NCC(=O)N1CCC[C@@H]2NC(=O)c3ccccc3OCCCCC[C@@H]21 | -0.2 | 0.3 | 0.1 | -10.9
CN1C(=O)Cc2cc(-c3csc(N)n3)ccc21 | 1.2 | -6.1 | 3.8 | 5.4
CCOc1ccc(NC(=O)CSC2=NC3(CCCC3)Nc3ccccc32)cc1 | -3.6 | -59.3 | 30.1* | -6.4
COC1C(O)=C2C(=O)O/C(C)=C/C=C/C=C/C=C/CC(c3ccccc3)NC(=O)/C=C/C=C/C=C\C=C\C2(C)C1O (centres undefined) | 33.3* | -51.2 | 43.2* | 31.2*
COc1ccc(NC(=O)CSc2ncnc3c2sc2nc(CC(C)C)c4c(c23)CCC4)cc1 | 10.0 | 20.7 | 8.0 | 21.2
CC(=O)c1ccc(NC(=O)CSc2nc3nc(C)ccc3o2)cc1 | -2.3 | -16.0 | 46.2* | -7.1
Cc1ccc2c(Nc3ccccc3)c(-c3nc(C)no3)cnc2n1 | -1.9 | -27.1 | -14.4 | 12.1
CCc1ccccc1Nc1nc(N)nc(CN2CCC(C)CC2)n1 | 6.6 | 7.9 | 3.0 | 2.7
Cc1nc(-c2ccc(S(=O)(=O)Nc3cccc(C#N)c3)cc2)co1 | -14.6 | -31.7 | -14.6 | -18.5
O=C(CSc1n[nH]c(-c2ccc(F)cc2)n1)Nc1ccc(F)cc1 | -4.7 | -0.7 | -6.5 | -3.0
Cc1ccc(-n2nc(C)c3nc(CCC(=O)Nc4ccc(OC(F)(F)F)cc4)c(=O)n(C)c32)cc1 | 5.5 | 31.3* | 3.6 | -1.7
Cc1ccc(C2CC(=O)c3cnc4c(c3C2)c(=O)n(C)c(=O)n4C)cc1 (centres undefined) | 3.9 | 7.0 | 2.9 | 1.3
COc1ccc(CC(=O)N2CCN(S(=O)(=O)c3ccc4c(c3)OCCCO4)CC2)cc1 | -5.7 | -10.0 | -9.1 | -5.7
O=C(CN1CCOCC1)Nc1ccc(NC(=O)c2ccc(Cl)cc2)cc1 | 0.1 | -0.9 | -0.8 | 7.3
Cc1ccc(CNC(=O)CCC(=O)NCc2ccc3c(c2)OCO3)o1 | 3.6 | 20.1 | 38.5* | 6.2
COc1cccc(CNC(=O)CCCCCn2c(=O)[nH]c3ccccc3c2=O)c1 | 10.4 | 41.2* | 29.5 | 11.7
SMILES | OTUD3 inh | USP30 inh | USP17 block | USP28 inh
Cc1nn(-c2ccccc2)c2c1N=C1C(Cl)=CC(Cl)=CN1C21C(=O)Nc2ccccc21 (centres undefined) | 11.6 | 15.3 | 82.1* | 49.6*
O=C(NC1CC1)c1ccc2c(c1)CCN2C(=O)C1CCCC1 | 0.4 | 0.3 | -3.7 | 3.8
CC(=O)Nc1cc(C(=O)N2CCCC(C)C2)c2ccc(C)nc2c1 (centres undefined) | -20.8 | -124.1 | -37.6 | -28.6
O=C(c1cnc(C2CC2)nc1)N1C[C@H]2CC(Oc3ccccc3)C[C@H]2C1 (some centres undefined) | 0.1 | 1.3 | · | -4.7
COc1ccc(NC(=O)CCCCn2c(=O)c3ccccc3n(Cc3cccc([N+](=O)[O-])c3)c2=O)cc1 | 20.4 | 10.5 | 33.2* | 16.8
O=C(c1ccc(F)cc1)N1CCCC1c1ccnc(Nc2cnccn2)n1 (centres undefined) | -2.0 | -4.3 | 2.6 | 1.1

Compound activity: PubChem BioAssay, Buhrlage Lab, Dana-Farber Cancer Institute and Novartis Institutes for BioMedical Research (Cambridge, Mass)
